From the supplement of paper PMC6555819

Columns and labels:
Experiment in all cases: PBM binding z-score (relative to random genomic background probes); higher = stronger binding; sequences stand for … in GC…GCGATTGACAGCGTAGAATGAAGG
[1] = system: FXR:RXRa (NR concentration 270 nM, RXRa partner concentration 90 nM)
Outline: (§1)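 Random background probes are the reference for binding z-scores. These scores derive from regression-normalized fluorescence on custom Agilent 4×180K protein-binding microarrays incubated 1 h with ligand-free nuclear receptor dimers. Binding was detected with antibodies against each partner (one per run).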

[2] = system: LXRa:RXRa (NR concentration 270 nM, RXRa partner concentration 90 nM)
Outline: as §1

[3] = system: LXRa homodimer (NR concentration 270 nM)
Outline: as §1

[4] = system: LXRb:RXRa (NR concentration 270 nM, RXRa partner concentration 90 nM)
Outline: as §1

[5] = system: LXRb homodimer (NR concentration 270 nM)
Outline: as §1

[6] = system: PPARa:RXRa (NR concentration 270 nM, RXRa partner concentration 90 nM)
Outline: as §1

[7] = system: PPARg:RXRa (NR concentration 180 nM, RXRa partner concentration 90 nM)
Outline: as §1

[8] = system: PPARg:RXRa 270nM:90nM, anti-RXR (NR concentration 270 nM, RXRa partner concentration 90 nM)
Outline: as §1

[9] = system: PPARg:RXRa 30nM:10nM, anti-RXR (NR concentration 30 nM, RXRa partner concentration 10 nM)
Outline: as §1

[10] = system: PPARg:RXRa 90nM:30nM, anti-RXR (NR concentration 90 nM, RXRa partner concentration 30 nM)
Outline: as §1

[11] = system: PPARg:RXRa DBDmut IVT, anti-RXR (DBD mutation: RXRa K156A/R161A, NR concentration 270 nM, RXRa partner concentration 90 nM)
Outline: as §1

[12] = system: PPARg:RXRa IVT, anti-PPARg (NR concentration 270 nM, RXRa partner concentration 90 nM)
Outline: as §1

[13] = system: PPARg DBDmut:RXRa IVT, anti-PPARg (DBD mutation: PPARg1 K132A/R137A, NR concentration 270 nM, RXRa partner concentration 90 nM)
Outline: as §1

[14] = system: PPARg DBDmut IVT, anti-PPARg (DBD mutation: PPARg1 K132A/R137A, NR concentration 270 nM)
Outline: as §1

[15] = system: PPARg homodimer (NR concentration 180 nM)
Outline: as §1

[16] = system: PXR:RXRa (NR concentration 270 nM, RXRa partner concentration 90 nM)
Outline: as §1

[17] = system: PXR homodimer (NR concentration 270 nM)
Outline: as §1

[18] = system: RARa:RXR (NR concentration 270 nM, RXRa partner concentration 90 nM)
Outline: as §1

[19] = system: RARa homodimer (NR concentration 270 nM)
Outline: as §1

[20] = system: RARb:RXRa (NR concentration 270 nM, RXRa partner concentration 90 nM)
Outline: as §1

TCATATAAGTAAACAGGTGAAAGTCCGTAAGTTA
PBM binding z-score [1]: 1.27
PBM binding z-score [2]: 1.25
PBM binding z-score [3]: 0.422
PBM binding z-score [4]: 1.2
PBM binding z-score [5]: 0.0139
PBM binding z-score [6]: 1.55
PBM binding z-score [7]: 1.32
PBM binding z-score [8]: 2.57
PBM binding z-score [9]: 4.41
PBM binding z-score [10]: 3.57
PBM binding z-score [11]: 3.11
PBM binding z-score [12]: 1.31
PBM binding z-score [13]: 0.554
PBM binding z-score [14]: 1.07
PBM binding z-score [15]: 1.13
PBM binding z-score [16]: 1.09
PBM binding z-score [17]: 0.507
PBM binding z-score [18]: 1.19
PBM binding z-score [19]: 1.75
PBM binding z-score [20]: 0.383

TCGAGTACGTTAGGGGCATTCAGAATGGCGTCGA
PBM binding z-score [1]: -0.212
PBM binding z-score [2]: -0.0926
PBM binding z-score [3]: -0.859
PBM binding z-score [4]: 0.0159
PBM binding z-score [5]: -1.01
PBM binding z-score [6]: 0.403
PBM binding z-score [7]: 0.0548
PBM binding z-score [8]: 0.205
PBM binding z-score [9]: 0.448
PBM binding z-score [10]: 0.552
PBM binding z-score [11]: 0.475
PBM binding z-score [12]: -0.595
PBM binding z-score [13]: -1.29
PBM binding z-score [14]: -1.15
PBM binding z-score [15]: -0.704
PBM binding z-score [16]: 1.69
PBM binding z-score [17]: 5.78
PBM binding z-score [18]: -0.118
PBM binding z-score [19]: -0.866
PBM binding z-score [20]: 0.723

CGTGCTAGGTCAATGGTCAGCTAAAGCAGCTCGC
PBM binding z-score [1]: 3.1
PBM binding z-score [2]: 2.22
PBM binding z-score [3]: 0.0909
PBM binding z-score [4]: 1.37
PBM binding z-score [5]: -0.184
PBM binding z-score [6]: 3.03
PBM binding z-score [7]: 5.04
PBM binding z-score [8]: 5.55
PBM binding z-score [9]: 2.98
PBM binding z-score [10]: 5.12
PBM binding z-score [11]: 4.64
PBM binding z-score [12]: 4.42
PBM binding z-score [13]: 0.168
PBM binding z-score [14]: -1.05
PBM binding z-score [15]: 1.65
PBM binding z-score [16]: 0.869
PBM binding z-score [17]: -0.615
PBM binding z-score [18]: 1.59
PBM binding z-score [19]: -0.282
PBM binding z-score [20]: 3.77

CCAATTAGTTGACCATAAGGGCAACCGAAGCTCG
PBM binding z-score [1]: 0.987
PBM binding z-score [2]: 0.336
PBM binding z-score [3]: 0.562
PBM binding z-score [4]: 0.314
PBM binding z-score [5]: 0.402
PBM binding z-score [6]: 0.626
PBM binding z-score [7]: 0.453
PBM binding z-score [8]: 0.425
PBM binding z-score [9]: -0.327
PBM binding z-score [10]: 0.254
PBM binding z-score [11]: 0.617
PBM binding z-score [12]: 0.411
PBM binding z-score [13]: 0.198
PBM binding z-score [14]: 0.147
PBM binding z-score [15]: 1.75
PBM binding z-score [16]: 0.497
PBM binding z-score [17]: 0.892
PBM binding z-score [18]: 0.865
PBM binding z-score [19]: 1.38
PBM binding z-score [20]: 1.67

TGAATGAGGTTATAAGATGAGGGAACGTTGCAAA
PBM binding z-score [1]: 1.51
PBM binding z-score [2]: 1.28
PBM binding z-score [3]: -0.0389
PBM binding z-score [4]: 1.09
PBM binding z-score [5]: 0.338
PBM binding z-score [6]: 2.36
PBM binding z-score [7]: 1.1
PBM binding z-score [8]: 1.61
PBM binding z-score [9]: 1.03
PBM binding z-score [10]: 1.43
PBM binding z-score [11]: 1.09
PBM binding z-score [12]: 1.5
PBM binding z-score [13]: 0.967
PBM binding z-score [14]: 0.169
PBM binding z-score [15]: 0.684
PBM binding z-score [16]: 0.72
PBM binding z-score [17]: -0.291
PBM binding z-score [18]: 1.49
PBM binding z-score [19]: 0.262
PBM binding z-score [20]: 1.19

TCATATAGGTAAAAGGTGGAAGTCGGTGTGGTAA
PBM binding z-score [1]: 0.924
PBM binding z-score [2]: 0.974
PBM binding z-score [3]: 0.29
PBM binding z-score [4]: 1.22
PBM binding z-score [5]: 0.619
PBM binding z-score [6]: 3.71
PBM binding z-score [7]: 6.89
PBM binding z-score [8]: 7.1
PBM binding z-score [9]: 6.28
PBM binding z-score [10]: 7.79
PBM binding z-score [11]: 5.75
PBM binding z-score [12]: 3.56
PBM binding z-score [13]: 0.901
PBM binding z-score [14]: 0.975
PBM binding z-score [15]: 2.35
PBM binding z-score [16]: 0.586
PBM binding z-score [17]: 0.623
PBM binding z-score [18]: 1.18
PBM binding z-score [19]: 1.17
PBM binding z-score [20]: 0.885

CCTATTTGTTGACCATAAGGGCAACCGAAGCTCG
PBM binding z-score [1]: 0.863
PBM binding z-score [2]: 0.511
PBM binding z-score [3]: 0.84
PBM binding z-score [4]: 0.696
PBM binding z-score [5]: 1.12
PBM binding z-score [6]: 0.847
PBM binding z-score [7]: 0.437
PBM binding z-score [8]: 0.529
PBM binding z-score [9]: 0.245
PBM binding z-score [10]: 0.342
PBM binding z-score [11]: 0.427
PBM binding z-score [12]: 0.84
PBM binding z-score [13]: 0.694
PBM binding z-score [14]: 0.679
PBM binding z-score [15]: 1.94
PBM binding z-score [16]: 1.09
PBM binding z-score [17]: 0.998
PBM binding z-score [18]: 1.35
PBM binding z-score [19]: 1.45
PBM binding z-score [20]: 1.72

ATCGAAAGGTCGTGAGGTGAGGATACAGAAAGGC
PBM binding z-score [1]: 5.69
PBM binding z-score [2]: 4.09
PBM binding z-score [3]: 0.323
PBM binding z-score [4]: 3.37
PBM binding z-score [5]: 0.581
PBM binding z-score [6]: 5.08
PBM binding z-score [7]: 4.41
PBM binding z-score [8]: 4.73
PBM binding z-score [9]: 1.86
PBM binding z-score [10]: 3.51
PBM binding z-score [11]: 0.406
PBM binding z-score [12]: 2.89
PBM binding z-score [13]: 1.55
PBM binding z-score [14]: 0.615
PBM binding z-score [15]: 2.28
PBM binding z-score [16]: 3.3
PBM binding z-score [17]: 0.684
PBM binding z-score [18]: 4.61
PBM binding z-score [19]: 1.12
PBM binding z-score [20]: 4.13

ACTATTAGTTGACTTAGGGCAACCCATACGACGC
PBM binding z-score [1]: 0.287
PBM binding z-score [2]: 0.126
PBM binding z-score [3]: 0.344
PBM binding z-score [4]: 0.24
PBM binding z-score [5]: 0.53
PBM binding z-score [6]: 0.137
PBM binding z-score [7]: 1.03
PBM binding z-score [8]: 0.234
PBM binding z-score [9]: 0.457
PBM binding z-score [10]: 0.203
PBM binding z-score [11]: 0.51
PBM binding z-score [12]: 0.696
PBM binding z-score [13]: 0.977
PBM binding z-score [14]: 1.6
PBM binding z-score [15]: 0.67
PBM binding z-score [16]: 0.18
PBM binding z-score [17]: 0.375
PBM binding z-score [18]: 0.59
PBM binding z-score [19]: 1.02
PBM binding z-score [20]: 0.823

GCTACTAGGTCAGGTTGGTCAGCTAACGGGTACG
PBM binding z-score [1]: 1.47
PBM binding z-score [2]: 0.811
PBM binding z-score [3]: 0.0315
PBM binding z-score [4]: 0.809
PBM binding z-score [5]: 0.129
PBM binding z-score [6]: 2.66
PBM binding z-score [7]: 4.12
PBM binding z-score [8]: 3.52
PBM binding z-score [9]: 0.868
PBM binding z-score [10]: 3.19
PBM binding z-score [11]: 7.04
PBM binding z-score [12]: 6.37
PBM binding z-score [13]: 0.412
PBM binding z-score [14]: 0.27
PBM binding z-score [15]: 1.12
PBM binding z-score [16]: 0.422
PBM binding z-score [17]: -0.0861
PBM binding z-score [18]: 0.74
PBM binding z-score [19]: 0.258
PBM binding z-score [20]: 3.26

ATATGTAGGTTGGCTGGGGTCATTCAGACTAGGC
PBM binding z-score [1]: 4.06
PBM binding z-score [2]: 3.56
PBM binding z-score [3]: 2.01
PBM binding z-score [4]: 4.28
PBM binding z-score [5]: 2.04
PBM binding z-score [6]: 4.46
PBM binding z-score [7]: 2.66
PBM binding z-score [8]: 3.18
PBM binding z-score [9]: 0.972
PBM binding z-score [10]: 1.89
PBM binding z-score [11]: 2.56
PBM binding z-score [12]: 2.75
PBM binding z-score [13]: 1.35
PBM binding z-score [14]: 1.7
PBM binding z-score [15]: 2.57
PBM binding z-score [16]: 5.98
PBM binding z-score [17]: 4.44
PBM binding z-score [18]: 5.69
PBM binding z-score [19]: 0.758
PBM binding z-score [20]: 2.62
